Screening results from PubChem BioAssay.
In the library only some 19% were active in any assay of this set; here they are far more common.
ELG1 DNA repair = ELG1-dependent DNA repair inhibition; Potency, µM (titrated, usually from 46.1 µM), hits mostly inhibitors; actives 2.3% (n = 330,000); HEK293T ELG1-luciferase reporter, luminescence, 16 h; DNA damage induced by 5-fluorouridine; also: nearly all actives have a fitted effect of over 55% in size
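Step one: seed 2,000 cells per well. Step two: pin-transfer compound or DMSO alongside 5-fluorouridine. Step three: incubate 16 hr, 37 °C, 5% CO2. Step four: add ONE-Glo, wait 30 min, read luminescence.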
IL-1B inflam inh = blocks inflammasome-driven IL-1 beta release | activity change, % at 57.5 µM | actives 4.7% (n = 360,000) | AID 743279 | THP-1 LPS/ATP IL-1B secretion, AlphaLISA, 16 h; active compounds read low; in the data active = activity change below about -50%; inconclusive = mostly about -30% to -49%
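Secreted IL-1B measured by AlphaLISA bead assay after 16 h compound exposure of THP-1 cells; compounds (final up to 57.5 uM) added 1 h before LPS (250 ng/mL) and ATP (1.25 mM) stimulation; lower signal means less secretion.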
DT40 TDP1 CPT = growth inhibition of DT40 Tdp1-/-;hTDP1 cells with camptothecin (screen for TDP1 inhibitors); Potency, µM (series often up to 46.2 µM), most hits filed as inhibitors; AID 686979; chicken DT40 Tdp1-/-;hTDP1 cells + 20 nM CPT, ATP luminescence, 48 h; actives 12% (n = 420,000); also: nearly all actives have a fitted effect of over 55% in size
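Chicken DT40 Tdp1-/- cells complemented with human TDP1, 400 cells/well, exposed to compounds plus 20 nM camptothecin for at least 48 h at 37 C; viability read as ATP content by CellTiter-Glo luminescence.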
TDP1 cell noCPT = qHTS for Inhibitors of human tyrosyl-DNA phosphodiesterase 1 (TDP1): qHTS in cells in absence of CPT; DT40 Tdp1-/- hTDP1 cells, no CPT, ATP luminescence, 48 h; Potency, µM (titrated, usually from 46.2 µM), most hits filed as inhibitors; actives 15% (n = 420,000); also: nearly all actives have a fitted effect of over 55% in size
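Growth kinetics read by CellTiter-Glo luminescence after ≥48 hr at 37 °C. Cells: DT40 Tdp1-/- stably carrying human TDP1, 400 per well, compound exposure in the absence of CPT (DMSO vehicle).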
HT1080NT lethal = kills 2HG-producing HT-1080-NT fibrosarcoma cells | HT-1080-NT fibrosarcoma viability, CellTiter-Glo ATP luminescence, 48 h | Potency, µM (top dose mostly 46.1 µM), most hits filed as cytotoxic | actives 1.6% (n = 360,000) | AID 686970;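 also: NT is the 2HG producing partner of a matched IDH1 knockdown line; nearly all actives have a fitted effect of over 55% in size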
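Toxicity toward the 2HG-producing NT line was scored as %Activity, normalised to DMSO and no-cell wells, from CellTiter-Glo luminescence after 48 hours' treatment.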
HT1080 IDH1KD tx = toxicity to HT-1080 IDH1 knockdown cells (counter line) | HT-1080 IDH1 knockdown viability, ATP luminescence, 48 h | Potency, µM (series often up to 46.1 µM), most hits filed as cytotoxic | actives 2% (n = 360,000) | AID 686971
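Assay cells: HT-1080 with IDH1 knockdown, 750 per well, RPMI/5% FBS. Exposure: 48 h at 37 °C following 2 h pre-incubation. Read: CellTiter-Glo luminescence; fitted concentration-response, curve class assigned.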
Large screens that a line does not name were inactive. Unless noted, calls follow the shape of the dose curve; as a rule, active = well fitted curve in the direction sought with a large enough effect; inconclusive = small, poorly fitted or top-dose-only effect, or another doubt; inactive = no such curve, though single readings can be large; an effect the other way counts as inactive or inconclusive.

CC(OC(=O)C1CCN(c2ccc(C(F)(F)F)cn2)CC1)C(=O)c1ccccc1 (stereo unspecified)	DT40 TDP1 CPT inconclusive, TDP1 cell noCPT inconclusive
COC(=O)CCCn1cc(CN2CC(N3CCN(CCN(C)C)CC3)CS2(=O)=O)nn1 (stereo unspecified)	none (no result: ELG1 DNA repair)
CC(=O)n1cc(CO)c2ccccc21	none
Cc1ccnc(SCC(=O)c2ccc(Br)cc2)c1C#N	ELG1 DNA repair inconclusive, DT40 TDP1 CPT inconclusive, TDP1 cell noCPT 21µM
O=C(Nc1ccnn1C1CCN(C/C=C/c2ccccc2)CC1)c1ccccc1	IL-1B inflam inh inconclusive
CC(=O)NCCNc1cc(-c2ccccc2CN(C)C)ncn1	none (no result: ELG1 DNA repair, IL-1B inflam inh, HT1080NT lethal, HT1080 IDH1KD tx)
COc1ccc(NC(=O)c2cnn(-c3ccccc3)c2C)cc1OC	ELG1 DNA repair inconclusive, TDP1 cell noCPT inconclusive
COc1ccc(Cl)cc1N1C(=O)/C(=C\c2sccc2C)N=C1SCC(=O)NC1CC1	ELG1 DNA repair 16µM, IL-1B inflam inh inconclusive, DT40 TDP1 CPT 16µM, TDP1 cell noCPT 16µM, HT1080NT lethal inconclusive
CCC(C)NC(=O)CCCn1c(=O)c2cccn2c2ccccc21 (stereo unspecified)	none (no result: ELG1 DNA repair, IL-1B inflam inh, HT1080NT lethal, HT1080 IDH1KD tx)
COc1cccc(-n2c(SCC(=O)N3CCCCC3)nc3c([nH]c4ccccc43)c2=O)c1	DT40 TDP1 CPT inconclusive, TDP1 cell noCPT 20.6µM
COc1ccc(OCCCC(=O)N(CCC2=CCCCC2)c2c(N)n(Cc3ccccc3)c(=O)[nH]c2=O)cc1	TDP1 cell noCPT inconclusive
CCCCNc1nccnc1-c1cccc(C=O)c1	DT40 TDP1 CPT 18µM, TDP1 cell noCPT inconclusive, HT1080NT lethal inconclusive (no result: ELG1 DNA repair)
C#CCn1c(=NC(=O)c2cc(-c3cccs3)nc3ccccc23)sc2cc(S(N)(=O)=O)ccc21	ELG1 DNA repair inconclusive, DT40 TDP1 CPT inconclusive, TDP1 cell noCPT inconclusive, HT1080NT lethal inconclusive, HT1080 IDH1KD tx 25.9µM
CSc1ccccc1NC(=O)C1=CC(c2cccs2)=NS(=O)(=O)N1C	none
C[C@@H](NC(=O)c1nc[nH]c1C(=O)NCCCCCNC(=O)OC(C)(C)C)c1ccccc1	ELG1 DNA repair inconclusive, DT40 TDP1 CPT 26µM, TDP1 cell noCPT inconclusive
Cc1ccc2c(c1)[C@H]1[C@H](CO2)[C@H](c2ccccc2)[C@]2(C)C(=O)NCC(=O)N12	none
Cc1c(N)nc([C@H](CC(N)=O)NC[C@H](N)C(N)=O)nc1C(=O)N[C@H](C(=O)N[C@H](C)[C@@H](O)[C@H](C)C(=O)N[C@H](C(=O)NCCc1nc(-c2nc(C(=O)NCCCCN=C(N)N)cs2)cs1)[C@@H](C)O)[C@@H](O[C@@H]1O[C@@H](CO)[C@@H](O)[C@H](O)[C@@H]1O[C@H]1O[C@H](CO)[C@@H](O)[C@H](OC(N)=O)[C@@H]1O)c1cnc[nH]1	DT40 TDP1 CPT 1.2µM, TDP1 cell noCPT 0.94µM (no result: ELG1 DNA repair, IL-1B inflam inh, HT1080NT lethal, HT1080 IDH1KD tx)
CC1(C(=O)NS(=O)(=O)c2ccc3ccccc3c2)CCN1C(=O)Cc1ccc(Cl)cc1Cl (stereo unspecified)	TDP1 cell noCPT inconclusive (no result: ELG1 DNA repair)
CN(C)c1ccc(CNC(=O)c2ccc(Cn3c(=O)c4cccn4c4cccnc43)cc2)cc1	DT40 TDP1 CPT inconclusive, TDP1 cell noCPT 0.21µM (no result: ELG1 DNA repair, IL-1B inflam inh, HT1080NT lethal, HT1080 IDH1KD tx)
CCN1CCN(S(=O)(=O)c2ccc(Cl)c(C(=O)N(C)Cc3ccc(Cl)cc3Cl)c2)CC1	ELG1 DNA repair inconclusive, DT40 TDP1 CPT inconclusive, TDP1 cell noCPT 23.1µM
COCCN(CC(=O)Nc1cccc(C)c1C)C(=O)C1(c2ccc(Cl)cc2)CCC1	ELG1 DNA repair inconclusive, IL-1B inflam inh -53.1, DT40 TDP1 CPT inconclusive, TDP1 cell noCPT inconclusive
CCN1CCN(c2ccc(S(=O)(=O)N3CCCCC3)cc2NC(=O)c2cccc(Cl)c2)CC1	IL-1B inflam inh inconclusive, TDP1 cell noCPT inconclusive, HT1080NT lethal inconclusive
CCc1ccc(NC(=O)Cn2nnc(-c3ccccc3N)n2)cc1	DT40 TDP1 CPT inconclusive (no result: ELG1 DNA repair, IL-1B inflam inh, HT1080NT lethal, HT1080 IDH1KD tx)
Cc1cc(NC(=O)CCSc2nc(-c3ccco3)cc(C(F)(F)F)n2)n(-c2ccccc2)n1	ELG1 DNA repair 25.9µM, DT40 TDP1 CPT inconclusive
C=CCN1C(c2cccc(C(F)(F)F)c2)=CS/C1=C(/C#N)c1nnc(N2CCOCC2)n1-c1ccccc1	ELG1 DNA repair inconclusive, DT40 TDP1 CPT 12µM, TDP1 cell noCPT 12µM
Cc1ccc(S(=O)(=O)Oc2ccc(C3C4=C(CCCC4=O)OC4=C3C(=O)CCC4)cc2)cc1	DT40 TDP1 CPT 23µM, TDP1 cell noCPT 16µM
O=C(Nc1ncc(Cc2ccccc2Cl)s1)C1=NCCN1	DT40 TDP1 CPT 21µM, TDP1 cell noCPT inconclusive, HT1080NT lethal inconclusive, HT1080 IDH1KD tx inconclusive
CCCCOc1ccc(C(=O)NCC(=O)OCCCOC(=O)CNC(=O)c2ccc(OCCCC)cc2)cc1	DT40 TDP1 CPT inconclusive (no result: ELG1 DNA repair)
CCCc1cc(C(=O)N2CCCC(Cc3cccc(Cl)c3)(C(=O)OCC)C2)n(C)n1 (stereo unspecified)	ELG1 DNA repair inconclusive, DT40 TDP1 CPT 18µM, TDP1 cell noCPT 13µM, HT1080NT lethal inconclusive, HT1080 IDH1KD tx inconclusive
O=C(Cn1ccc(C(F)(F)F)n1)Nc1cccc(S(=O)(=O)N2CCCCC2)c1	none
Cc1ccc(NC(=O)Cn2c(=O)n(CCC(=O)N3CCc4ccccc4C3)c(=O)c3ccccc32)c(C)c1	DT40 TDP1 CPT 20.6µM, TDP1 cell noCPT 23.1µM (no result: ELG1 DNA repair, IL-1B inflam inh, HT1080NT lethal, HT1080 IDH1KD tx)
O=S(=O)(NCC1CCCN(Cc2ccccc2O)C1)c1cccc2cccnc12 (stereo unspecified)	none
Cc1ccc(C(CC(=O)O)NC(=O)c2ccc(S(=O)(=O)N3CC(C)OC(C)C3)cc2)cc1 (stereo unspecified)	none
CCOc1ccccc1C(=O)OC(C)C(=O)Nc1ccc(S(=O)(=O)N2CCCC2)cc1 (stereo unspecified)	TDP1 cell noCPT inconclusive
ClC(Cl)c1nnc(-c2ccccc2)c(-c2c[nH]c3ccccc23)n1	DT40 TDP1 CPT 3.7µM, TDP1 cell noCPT inconclusive
C=CCn1c(SCc2ccc(C(=O)Nc3ccccc3)cc2)nnc1-c1ccccc1	DT40 TDP1 CPT 18µM, TDP1 cell noCPT inconclusive
